Among all 310,000 compounds or so, about 1,000 (0.32%) were called active. Not all results are given here. Measured potencies and affinities stand elsewhere. Values without a mark were called inactive. How the calls were made is not given here.
Experiment: PhoP regulon inhibitors, Salmonella typhi PhoP promoter GFP reporter, confirmatory (AID 1850);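 further: 0% = induced wells with vehicle and 100% = uninduced wells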
Settings: fluorescence, 4 h, at 50 µM, hits give high values

Row | Compound | inhibition [%]
1 | O=[N+]([O-])c1cc(NCCO)c(N2CCCCCC2)c2nonc12 | -4.05
2 | CCCS(=O)(=O)N1CCC(C(=O)NC2CCCC(C)C2C)CC1 (stereo not drawn) | 3.41
3 | C[C@H](NC(=O)[C@@H]1Cc2ccccc2CN1)C(=O)Nc1ccc2c(c1)OCCO2 | -6.47
4 | CCc1cccc2c(C(=O)COC(=O)c3ccccc3)c[nH]c12 | -6.08
5 | CCc1cccc2c(C(=O)COC(=O)c3ccc(O)cc3)c[nH]c12 | -22.3
6 | O=C(c1ccco1)N1CCN(C(=O)C23CC4CC(CC(C4)C2)C3)CC1 | -6.11
7 | O=C(O)c1ccc(Nc2nc3ccc(Cl)cc3[nH]2)cc1 | -11.1
8 | O=C(O)c1ccc(-c2nnn(Cc3cccc(C(F)(F)F)c3)n2)cc1 | 16.4
9 | CC1CCC(NC(=O)c2ccc(S(C)(=O)=O)cc2)CC1 (stereo not drawn) | -20
10 | CCc1ccc(NC(=O)[C@H](C)NC(=O)C2CCN(C(=O)[C@@H](N)C(C)C)CC2)cc1 | 3.36
11 | CCN1CCN(CCNC(=O)C2CCN(Cc3nc(-c4ccc(Cl)cc4)oc3C)CC2)CC1 | 6.8
12 | Cc1oc(-c2cccc(Cl)c2)nc1CN1CCC(C(=O)NCC2CCCO2)CC1 (stereo not drawn) | 1.34
13 | Cc1oc(-c2cccc(Cl)c2)nc1CN1CCC(C(=O)NC2CC2)CC1 | -4.63
14 | CCN(CCNC(=O)C1CCN(Cc2nc(-c3ccc(Cl)cc3)oc2C)CC1)c1ccccc1 | 6.02
15 | COCCCNC(=O)C(F)(F)C(F)(F)C(=O)NCCCOC | -11.6
16 | S=C(NCCc1ccccn1)Nc1ccccc1 | 7.23
17 | Cc1cc(C)c(NC(=O)COc2nncc3ccccc23)c(C)c1 | -9.5
18 | Cc1cccc(C)c1NC(=O)C[N+](C)(C)CC(O)COc1cccc2ccccc12 (stereo not drawn) | -1.2
19 | CCn1cc(/C=C/C(=O)c2ccc(O)cc2)c(C)n1 | 2.07
20 | O=c1c2ccccc2nc(-c2ccc([N+](=O)[O-])cc2)n1-c1ccccc1 | -1.83
21 | O=S1(=O)NC(=NC2CCCCCC2)c2ccccc21 | -8.09
22 | c1ccc2c(c1)C(=NCC1CCCO1)NC2=NCC1CCCO1 (stereo not drawn) | -5.37

Row | Compound | inhibition [%]
23 | CCOC(=O)[C@@H]1[C@H]2COc3cc(OC)ccc3[C@H]2N2C(=O)N(c3ccc(C(F)(F)F)cc3)C(=O)[C@@]12C | -14.6
24 | CC(=O)c1c(C)[n+]([O-])c2ccc3c(non3O)c12 | 14.6
25 | CCOC(=O)c1c(C)[n+]([O-])c2ccc3c(non3O)c12 | -9.19
26 | CCCn1c(SCC(=O)OCc2ccccc2)nc2c1c(=O)n(C)c(=O)n2C | -3.63
27 | Cc1ccc(S(=O)(=O)N(C)C)cc1NC(=O)COC(=O)/C=C/c1ccc2ccccc2n1 | -5.07
28 | CCOc1ccc(NC(=O)C(=O)NCCN2CCN(S(=O)(=O)c3ccccc3)CC2)cc1 | 3.61
29 | O=C1[C@@H]2C(c3cccnc3)=NO[C@@H]2C(=O)N1c1ccc(Br)cc1 | -5.51
30 | COc1cc2cccc(OC)c(=O)c2c(O)c1OC | -19.1
31 | Oc1cccc2cc3cccc(O)c3c(O)c12 | 7.19
32 | Cc1ccc(S(=O)(=O)NCC2CCC(C(=O)N3CCN(C)CC3)CC2)cc1 (stereo not drawn) | 5.88
33 | CC(C)(C)Cc1nnc(NS(=O)(=O)c2ccc([N+](=O)[O-])cc2)s1 | -2.4
34 | OCCNc1nc(N2CCCCC2)nc2ccccc12 | 4.37
35 | CC(Nc1nc(N2CCNCC2)nc2ccccc12)c1ccccc1 (stereo not drawn) | 17.9
36 | CC(Nc1nc(N2CCN(S(C)(=O)=O)CC2)nc2ccccc12)c1ccccc1 (stereo not drawn) | -4.59
37 | CC(Nc1nc(-c2ccccc2)nc2ccccc12)c1ccccc1 (stereo not drawn) | 18
38 | CC(C)S(=O)(=O)c1nsc2nc(=O)c(/C=C3\C=Nc4ccccc43)c(N)n12 | -9.31
39 | Cc1occc1C(=O)NNC(=O)Nc1ccc([N+](=O)[O-])cc1 | 0.48
40 | CC(C)(Oc1ccc(Cl)cc1)C(=O)NCCN1C(=O)S/C(=C/c2cccnc2)C1=O | -8.14
41 | O=C(CN1CCN(Cc2ccc3c(c2)OCO3)CC1)Nc1ccc(F)cc1 | 2.19
42 | O=C(O)C1C2C=CC(O2)C1C(=O)NCc1ccc2c(c1)OCO2 (stereo not drawn) | 4.49
43 | O=C(O)C(Cc1c[nH]c2ccccc12)NS(=O)(=O)c1ccc2ccccc2c1 (stereo not drawn) | -4.9

From PubChem BioAssay AID1850 (Southern Research Specialized Biocontainment Screening …, 2009)
